High-throughput results deposited in PubChem by National Center for Advancing Translational Sciences (NCATS).
LmPK inhibitor = inhibitors of Leishmania mexicana pyruvate kinase; Q27686; purified LmPK, Kinase-Glo ATP luminescence, 1 h; Potency, µM (doses to about 57.5 µM), for the others: at the highest dose activity change, negative = inhibition, usual class: inhibitors; 290,000 tested, 0.37% active; AID 1721
Target sequence (Q27686 whole entry, looked up): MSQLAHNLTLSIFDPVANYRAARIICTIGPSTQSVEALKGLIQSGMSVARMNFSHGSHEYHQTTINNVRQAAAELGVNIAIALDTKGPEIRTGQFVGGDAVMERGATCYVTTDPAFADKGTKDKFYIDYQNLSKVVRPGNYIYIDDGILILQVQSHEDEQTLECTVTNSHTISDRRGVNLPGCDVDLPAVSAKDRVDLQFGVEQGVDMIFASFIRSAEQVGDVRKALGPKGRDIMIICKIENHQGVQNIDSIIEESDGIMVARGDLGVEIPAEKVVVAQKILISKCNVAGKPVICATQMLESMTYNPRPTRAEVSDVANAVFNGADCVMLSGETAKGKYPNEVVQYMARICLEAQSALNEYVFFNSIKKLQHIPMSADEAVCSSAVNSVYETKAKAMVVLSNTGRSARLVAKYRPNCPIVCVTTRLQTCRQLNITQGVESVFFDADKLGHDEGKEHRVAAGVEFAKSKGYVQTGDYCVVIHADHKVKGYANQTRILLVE
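Kinase-Glo luminescence read after 1 h RT reaction of 0.1 nM LmPK with 0.5 mM PEP and 0.1 mM ADP. Activity scaled between uninhibited and enzyme-free controls.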
Tb PYK inh = inhibitors of Trypanosoma brucei pyruvate kinase | Q57TT1 | TbPYK enzyme, Kinase-Glo Plus ATP luminescence, 45 min | Potency, µM (highest dose often 76.8 µM), without a hit: at the highest dose activity, negative = inhibition, actives largely listed as inhibitors | 410,000 tested, 0.12% active | AID 624173; also: nearly all actives have a fitted effect of over 50% in size
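Assay buffer: 50 mM TEA pH 7.2, 100 mM KCl, 10 mM MgCl2, 0.05% BSA, 0.01% Tween-20. Pyruvate kinase from T. brucei plus substrate met compound, then ADP (130 uM final). Luminescence was read post 45 min RT.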
RE007 growth inh = less growth of the S. pombe RE007 Vpr strain | S. pombe RE007 Vpr strain, BacTiter-Glo ATP luminescence, 24 h | Potency, µM (series often up to 92.2 µM), for the others: at the top dose activity change, negative = less growth, hits mostly inhibitors | 360,000 tested, 0.21% active | AID 651644; active = well fitted falling curve with a large enough effect; inconclusive = small, poorly fitted or top-dose-only effect; inactive = no such curve, though single readings can be large or run the other way; also: nearly all actives have a fitted effect of over 50% in size
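Fission yeast strain RE007, carrying one chromosomally integrated HIV-1 vpr copy, was seeded at OD 0.01 in PMG+AL medium with 23 nL pinned compound. After 24 h at 30 °C and 99% humidity, viability was read by BacTiter-Glo luminescence.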
AMA1 RON2 block = AMA1-RON2 (P. falciparum) interaction inhibition. AlphaScreen AMA1-biotinylated RON2 peptide binding. Potency, µM (series often up to 58.2 µM), for inactives: at the top dose activity change, negative = inhibition, usual class: inhibitors. 360,000 tested, 0.2% active. AID 720542;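 also: 0% = vehicle wells and -100% = peptide control; nearly all actives have a fitted effect of over 45% in size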
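AMA1 (3D7) with his tag at 25 nM final met compounds first, then biotinylated RON2 peptide at 25 nM; detection used donor plus acceptor beads, 10 µg/mL apiece, read by AlphaScreen after 30 min at room temperature.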
Active calls of the source: *; ? = inconclusive; nt = not tested or not shown; [ ] = remark or other dose. In the library only some 0.68% were active in any assay of this set; here they are far more common. Unless noted, calls follow the shape of the dose curve; as a rule, active = well fitted curve in the direction sought with a large enough effect; inconclusive = small, poorly fitted or top-dose-only effect, or another doubt; inactive = no such curve, though single readings can be large; an effect the other way counts as inactive or inconclusive. Unless noted, % is scaled to controls: 0 for no effect and ±100 for the full control effect; potency is read from the fitted curve at half-maximal effect.

SMILES	LmPK inhibitor	Tb PYK inh	RE007 growth inh	AMA1 RON2 block
O=C1C(=C(I)I)c2ccccc2-c2ccccc21	nt	-31%	14µM*	?
COc1cccc(/C=N/Nc2nccnc2Cl)c1O	10µM*	?	35µM*	-32%
O=C(CCC(=O)N1CCSc2ccccc21)NCCc1ccccc1	-6%	0%	-1%	-4%
CCOC(=O)c1[nH]c(=S)n(-c2ccccc2)c1C(=O)OCC	nt	2.5µM*	-4%	134%
Cc1cccc(OCc2n[nH]c(=S)n2-c2ccccc2)c1	-1%	?	1%	67%
O=c1oc2ccccc2c(NCc2cccc(F)c2)c1[N+](=O)[O-]	3%	0%	7%	-4%
O=C(O)CCCN=CC1=C(O)CNC1=O	0%	-1%	35%	5%
c1ccc2nc(-c3nc4ccccc4o3)ccc2c1	3.2µM*	?	?	18%
Cc1c(O)ccc(/C=N/Nc2ncccc2[N+](=O)[O-])c1O	-5%	-13%	?	59%
CN(C)c1ccc(Cc2cc3c(O)ccc(O)c3cc(Cc3ccc(N(C)C)cc3)c2=O)cc1	nt	?	-1%	11µM*
CCOC(=O)c1ccc(N2C(=O)CC(N3CCCC(C)C3)C2=O)cc1 (stereo not given)	2%	0%	3.2µM*	1%
Cc1nc(-c2ccc([N+](=O)[O-])cc2)sc1C(=O)O	16µM*	-10%	-24%	-15%
CCOc1ccc(N2C(=O)C3CCCN3C2=S)cc1 (stereo not given)	nt	4%	2%	-15%
CN(C)CCNCCCNc1c2ccccc2nc2cccc([N+](=O)[O-])c12	nt	-4%	-1%	25%
Cc1cc(C)nc(Nc2ccc(N3CCCC3)cc2)n1	-10%	-20%	9%	32µM*
CCOC(=O)C(=CNc1ccc(C(O)(C(=O)OCC)C(F)(F)F)cc1C)C(=O)OCC (stereo not given)	0%	5%	12%	7%
Cc1ccc(NC(=O)COc2ncnc3sccc23)cc1S(=O)(=O)N(C)C	-1%	-1%	2%	-12%
Cc1ccc(-n2c(Cn3ncc4ccccc4c3=O)n[nH]c2=S)cc1	1%	?	1%	16%
O=C1CN(C(=O)COC(=O)c2oc3ccccc3c2COc2ccccc2)c2ccccc2N1	2%	0%	-7%	29%
CC[N+]1(C)CCC(O)(c2ccc(OC)cc2)C(C(=O)c2ccc(OC)cc2)C1 (stereo not given)	nt	-11%	40µM*	13%
COc1ccc(N2CCN(C(=O)c3cc(-c4cccs4)nc4ccccc34)CC2)cc1	2%	-12%	-2%	13µM*
COc1cc(/C=N/NC(=O)c2nonc2C)ccc1O	14µM*	-5%	0%	4%
O=[N+]([O-])c1cnc(Sc2ccncn2)c([N+](=O)[O-])c1	nt	?	?	21%
Nc1ccc(Br)cc1C(=O)c1ccccc1	6%[11.5 µM]	-5%	-5%	-21%
O=C1CCCc2c1sc1nc3n(c(=O)c21)CCCCC3	-8%	4%	3%	-16%
SMILES	LmPK inhibitor	Tb PYK inh	RE007 growth inh	AMA1 RON2 block
O=C1Nc2cc(Cl)c(Cl)cc2N(O)N1c1cccc(Cl)c1	8%	-1%	7%	-5%
Cc1cc(C)c(C)c(N=Nc2nc3ccccc3n2C)c1C	-7%	-11%	-17%	11µM*
COc1ccc(N2CCN(C(=O)c3cccc(N4C(=O)C5C6C=CC(C6)C5C4=O)c3)CC2)cc1 (stereo not given)	2%	0%	3%	2%
COc1cccc(-n2sc3c(c2=S)-c2cc(OC)ccc2NC3(C)C)c1	5%	0%	117%	22µM*
O=C1N=C(c2ccccc2)S/C1=C\c1cccs1	0%	7.9µM*	-25%	10%
O=[N+]([O-])c1cccnc1N/N=C/c1ccccc1O	14µM*	-27%	0%	30%
Cc1cccc(N2CN=c3s/c(=C\c4ccncc4)c(=O)n3C2)c1	4%	0%	-5%	8%
CCc1nnc(NC(=O)CN2CCN(c3nc(-c4ccccc4)cs3)CC2)s1	0%	?	-8%	-6%
Cc1cc(-c2n[nH]c(=S)n2Cc2ccccc2)cs1	?	3.5µM*	11%	64%
